The list is not random: actives were taken first. Their share in the collection is about 7.7%.
Tb PYK inh – qHTS of Trypanosoma Brucei Inhibitors. TbPYK enzyme, Kinase-Glo Plus ATP luminescence, 45 min. Potency, µM (doses to about 76.8 µM), hits mostly inhibitors. 410,000 tested, 0.12% active. AID 624173, 2012; further: nearly all actives have a fitted effect of over 50% in size
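Glycolytic pyruvate kinase of T. brucei was incubated with substrate, test compound and 130 uM ADP for 45 minutes at room temperature. Luminescent Kinase-Glo Plus signal was measured after 10 minutes.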
Sm TGR inh – qHTS Assay for the Inhibitors of Schistosoma Mansoni Peroxiredoxins; Schistosoma mansoni thioredoxin glutathione reductase (TGR), Q962Y6; 360,000 tested, 3% active; AID 485364, 2010; Potency, µM (titrated, usually from 114 µM), hits mostly inhibitors; purified TGR, DTNB reduction, TNB absorbance 405 nm; further: nearly all actives have a fitted effect of over 60% in size
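Kinetic colorimetric format: TGR-catalysed, NADPH-driven DTNB reduction monitored via TNB absorbance. Enzyme dispensed at 20 nM; compound exposure 15 min at room temperature before reaction start.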
FMDV antiviral – High Throughput Screening for Foot and Mouth Disease Virus Antivirals. FMDV antiviral cell-based qHTS. Potency, µM (titrated, usually from 57.9 µM), most hits filed as inhibitors. 410,000 tested, 1.2% active; calls by dose curve; tested in HEK293T cells; further: read-out not given here; nearly all actives have a fitted effect of over 45% in size
RE007 growth inh – qHTS Assay for Inhibitors of the HIV-1 protein Vpr; S. pombe RE007 Vpr strain, BacTiter-Glo ATP luminescence, 24 h; Potency, µM (series often up to 92.2 µM), most hits filed as inhibitors; 360,000 tested, 0.21% active; AID 651644, 2012; active means well fitted falling curve with a large enough effect; inconclusive means small, poorly fitted or top-dose-only effect; inactive means no such curve, though single readings can be large or run the other way; further: nearly all actives have a fitted effect of over 50% in size
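Fission yeast RE007 carrying one integrated HIV-1 vpr copy, seeded at OD 0.01 in PMG+AL medium with 23 nL pinned compound. Grown 24 h at 30 degrees; viability read by BacTiter-Glo luminescence after 5 min.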
FBPA Giardia inh – qHTS Assay for Inhibitors of Fructose-1,6-bisphosphate Aldolase from Giardia Lamblia | Potency, µM (series often up to 59.6 µM), usual class: inhibitors | AID 2451, 2010 | purified Giardia FBPA | 290,000 tested, 0.71% active; further: nearly all actives have a fitted effect of over 55% in size
Target sequence (A8B2U2 whole entry, looked up): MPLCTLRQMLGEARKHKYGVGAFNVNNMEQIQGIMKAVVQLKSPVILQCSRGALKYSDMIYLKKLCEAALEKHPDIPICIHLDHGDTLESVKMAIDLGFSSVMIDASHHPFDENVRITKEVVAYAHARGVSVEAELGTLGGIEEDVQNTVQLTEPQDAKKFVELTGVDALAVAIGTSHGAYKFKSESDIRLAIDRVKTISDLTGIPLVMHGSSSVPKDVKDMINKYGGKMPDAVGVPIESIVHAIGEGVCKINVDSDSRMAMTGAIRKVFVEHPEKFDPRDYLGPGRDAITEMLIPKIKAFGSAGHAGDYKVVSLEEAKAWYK
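Giardia FBPA (40 nM reagent) was preincubated 10 min at RT with compound (up to 57.5 uM final), then substrate plus GAPDH/TPI/NAD/arsenate coupling system with diaphorase/resazurin was added; resorufin fluorescence (525/598 nm) was read after 20 min.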
HCMV antiviral – qHTS Assay for inhibitors of the human cytomegalovirus (HCMV) | activity change, negative = inhibition, % at 57.5 µM | AID 1259415, 2018 | 410,000 tested, 4.5% active | HFF cells, HCMV-luciferase reporter, 72 h; active compounds read low; in the data active means activity change below about -60%; inconclusive means no clear call, values can overlap the other calls; inactive means above about -39%
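Two compound doses tested in HFFs infected with HCMV-luciferase, MOI 1 PFU/cell, 72 h at 37C. Lysate luminescence read with OneGlo; data normalized against buffer-only and 10uM Salinomycin inhibitor controls.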
Each line names hits and unclear results; the compound was inactive in the other large screens. Unless noted, the call rests on the fitted dose curve; in most records, active means well fitted curve in the direction sought with a large enough effect; inconclusive means small, poorly fitted or top-dose-only effect, or another doubt; inactive means no such curve, though single readings can be large; an effect the other way counts as inactive or inconclusive.

O=C(NCCN1CCOCC1)c1cnn(-c2nccc(-c3cc4ccccc4o3)n2)c1C1CC1	none (no result: Tb PYK inh, Sm TGR inh, RE007 growth inh, FBPA Giardia inh, HCMV antiviral)
CC(=O)c1ccc(NC(=O)CSc2nnc(-c3ccco3)c(-c3ccco3)n2)cc1	Tb PYK inh inconclusive, Sm TGR inh 2.8µM, FBPA Giardia inh inconclusive
COc1cccc(C(=O)Nc2cccc(-c3nc4ncccn4c3C)c2)c1	none (no result: RE007 growth inh, FBPA Giardia inh)
COc1cccc(C(=O)C2CN(C)CC2c2ccc(Cl)cc2)c1 (stereo not given)	none (no result: Sm TGR inh)
Cc1ccc(NC(=O)CSC2=C(C#N)C(c3ccc4c(c3)OCO4)C3=C(CCCC3=O)N2)c(C)c1 (stereo not given)	HCMV antiviral -65
C[C@]12O[C@H]1[C@@H](O)C(Br)=C(CO)[C@H]2O	none (no result: Tb PYK inh, Sm TGR inh, FMDV antiviral, RE007 growth inh, HCMV antiviral)
COc1ccccc1C(=O)C1CCCN(C(=O)c2ccccc2C(C)=O)C1 (stereo not given)	none
Cc1cc([N+](=O)[O-])ccc1NC(=O)C[n+]1ccc(N(C)C)cc1	RE007 growth inh inconclusive, HCMV antiviral -99.9
c1ccc2c(c1)-c1nc3ccccc3cc1C2N1CCCCC1 (stereo not given)	HCMV antiviral -102 (no result: Sm TGR inh, FBPA Giardia inh)
O=C(CCCSc1ccc(Cl)cc1)Nc1ccccc1O	RE007 growth inh 35µM (no result: HCMV antiviral)
COc1ccc(C(=O)NC(=S)Nc2ccc(CN3CCCCC3)cc2)cc1Cl	Sm TGR inh 40µM, HCMV antiviral inconclusive
OCC#CCSc1nnc(-c2ccc(Br)cc2)o1	RE007 growth inh inconclusive
CC(=O)Nc1ccccc1O	none
Cn1nccc1CNC(=O)c1c(Cl)cnn1C	none (no result: RE007 growth inh)
CC1CC(C)C(=O)C(C(CC2CC(=O)NC(=O)C2)OC(=O)CC(=O)c2ccccc2)C1 (stereo not given)	HCMV antiviral -98 (no result: Sm TGR inh, FBPA Giardia inh)
Cc1ccc(S(=O)(=O)N(Cc2cccnc2)Cc2cc3ccccc3[nH]c2=O)cc1	HCMV antiviral -62
Fc1ccc(C2=CCN(C(c3cccs3)c3nnnn3CCc3ccccc3)CC2)cc1 (stereo not given)	HCMV antiviral inconclusive
CN(NC(=O)/C=C/C(=O)O)c1ncc(C(F)(F)F)cc1Cl	Sm TGR inh 20µM
CC(C)c1ccc(N2C(=O)NC(=O)/C(=C/c3cnc(-c4ccccc4)nc3)C2=O)cc1	Sm TGR inh 3.5µM
Nc1ccc(Cc2ccc([N+](=O)[O-])cc2)cc1	HCMV antiviral -64.2 (no result: Sm TGR inh, FBPA Giardia inh)
CNC(=S)Nc1ccc([N+](=O)[O-])cc1C	Sm TGR inh 10µM
O=[N+]([O-])c1cccn2cc(-c3ccc(Br)cc3)nc12	HCMV antiviral -62
CCc1cccc(NC(=O)CCN2C(=O)c3ccccc3Sc3ncccc32)c1	Sm TGR inh 44.7µM, HCMV antiviral inconclusive (no result: RE007 growth inh, FBPA Giardia inh)
Cc1cc(NC(=O)CSc2nc(-c3cccc(F)c3)nc3c2c(=O)n(C)c(=O)n3C)no1	none (no result: RE007 growth inh, FBPA Giardia inh)
COc1ccc(NC(=O)C2CCCN(S(=O)(=O)c3ccc4c(c3)CCCC(=O)N4)C2)c(OC)c1 (stereo not given)	FMDV antiviral inconclusive (no result: RE007 growth inh, FBPA Giardia inh)
CCOC(=O)c1c(NC(C)=O)c2c3c(sc2n1Cc1nc(-c2ccccc2C)oc1C)CCCC3	none (no result: RE007 growth inh, FBPA Giardia inh)
CC1CCN(C(=O)c2ccc(S(=O)(=O)Cc3cccc(F)c3)c([N+](=O)[O-])c2)CC1	Sm TGR inh 3.5µM, FMDV antiviral inconclusive, HCMV antiviral -84
Cc1ccc(C(=O)N2CCN(Cc3ccccc3)CC2)o1	none
Cc1ccc(NC(=O)COc2ccc(-c3nn(C)c(=O)c4ccccc34)cc2)cc1	FMDV antiviral inconclusive (no result: RE007 growth inh, FBPA Giardia inh)
Cc1ccccc1Oc1nc2c(c(=O)n(C)c(=O)n2C)n1C	none
COc1ccco1	none (no result: Tb PYK inh, Sm TGR inh, FMDV antiviral, RE007 growth inh, HCMV antiviral)
COc1ccc(/C=C/C2=C[C@]3(C)C[C@]2(C)[C@H](c2ccc(OC)cc2)CC3=O)cc1	none (no result: Tb PYK inh, Sm TGR inh, FMDV antiviral, RE007 growth inh, HCMV antiviral)
COc1ccc(NC(=O)C(NS(=O)(=O)c2cccc3nsnc23)C(C)C)cc1OC (stereo not given)	none (no result: RE007 growth inh, FBPA Giardia inh)
Cc1ccc(F)cc1NC(=O)CSc1nc(-c2cccs2)cc(C(F)(F)F)n1	HCMV antiviral -76 (no result: RE007 growth inh, FBPA Giardia inh)
COCCn1c(=O)c(-c2ccccc2)nc2cnc(N3CCN(C)CC3)nc21	none (no result: Tb PYK inh, Sm TGR inh, RE007 growth inh, HCMV antiviral)
CC(=NN=C(C)c1ccc(O)cc1)c1ccc(O)cc1	none (no result: Sm TGR inh, FBPA Giardia inh)
COC(=O)c1cc(C(=O)N2CCN(c3cccc(Cl)c3)CC2)cc([N+](=O)[O-])c1	HCMV antiviral -68
CCC(C(=O)NCCc1ccc(SC)cc1)n1nc(C)c2c(C)n(-c3ccc(C)cc3)nc2c1=O (stereo not given)	FMDV antiviral inconclusive, HCMV antiviral -80 (no result: RE007 growth inh, FBPA Giardia inh)
Cc1sc(NC(=O)c2ccco2)c(C(c2cccnc2)N2CCCC2)c1C (stereo not given)	Sm TGR inh inconclusive, HCMV antiviral -62
CC(=O)NC(Cc1ccc(O)cc1)C(=O)O (stereo not given)	none (no result: Tb PYK inh, Sm TGR inh, FMDV antiviral, RE007 growth inh, FBPA Giardia inh)
Clc1ccc(-c2nnc3c4ccccc4nc(N4CCOCC4)n23)cc1Cl	HCMV antiviral -89.7
COc1cc2c(cc1O)CCC1C2CC[C@]2(C)[C@@H](O)CC[C@@H]12 (stereo not given in full)	none (no result: Tb PYK inh, Sm TGR inh, FMDV antiviral, RE007 growth inh, HCMV antiviral)
COc1ccc(C)cc1S(=O)(=O)N(C)CC(=O)NCc1ccco1	Sm TGR inh 32µM
O=C(Nc1ccccc1)c1ccc2nc(-c3ccco3)c(-c3ccco3)nc2c1	Tb PYK inh inconclusive, Sm TGR inh 3.2µM, FBPA Giardia inh inconclusive
CC1(C)OC(=O)C2=C(CC(CCc3ccccc3)OC2c2ccc(F)cc2)O1 (stereo not given)	none (no result: Tb PYK inh, Sm TGR inh, FMDV antiviral, RE007 growth inh, FBPA Giardia inh)

Screening results from PubChem.
